CYP2C19 act = activators of human cytochrome P450 2C19; P33261; activation factor at 5 µM; recombinant CYP2C19, luciferin-H EGE luminescence; stronger effect = higher value; 0 = fully inhibited enzyme, 1 = untreated enzyme; AID 1025; 96,000 tested, under 10 active;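 active = activation factor of at least 2 at 5 µM in the primary screen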;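 also: 0 = wells with 2.5 mM tranylcypromine and 1 = vehicle-only wells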
Target sequence (P33261 whole entry, looked up): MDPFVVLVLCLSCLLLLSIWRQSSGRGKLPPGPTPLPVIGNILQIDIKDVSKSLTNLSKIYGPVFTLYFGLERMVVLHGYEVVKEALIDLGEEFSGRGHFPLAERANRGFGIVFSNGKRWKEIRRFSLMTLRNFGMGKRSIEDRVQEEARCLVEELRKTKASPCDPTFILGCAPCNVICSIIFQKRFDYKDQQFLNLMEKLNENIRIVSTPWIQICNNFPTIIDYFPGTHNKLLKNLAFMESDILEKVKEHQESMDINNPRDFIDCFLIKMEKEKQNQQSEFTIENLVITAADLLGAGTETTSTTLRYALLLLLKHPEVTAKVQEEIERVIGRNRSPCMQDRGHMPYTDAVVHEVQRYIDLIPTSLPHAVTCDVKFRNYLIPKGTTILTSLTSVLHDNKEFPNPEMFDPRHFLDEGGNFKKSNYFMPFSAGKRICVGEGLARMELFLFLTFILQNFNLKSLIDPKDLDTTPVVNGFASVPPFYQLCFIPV
PLK1 inh = inhibitors of human PLK1 kinase; recombinant PLK1 kinase, TR-FRET peptide phosphorylation; AID 619; 97,000 compounds, 0.53% hits; inhibition, % at 10 µM;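 active = inhibition of 50% or more in the single-concentration screen; inactive = inhibition below 50%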;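 also: 0% = DMSO max control and 100% = H-89 dihydrochloride min control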
PLK1 PBD inh = blocks phosphopeptide binding to human Plk1 polo box domain. inhibition, %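 (tested at about 20 µM)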. P53350. 97,000 compounds, 0.13% hits. Plk1 PBD phosphopeptide binding, fluorescence polarization; in the data active = inhibition above about 34%, passing the limit was not always enough
CYP2C9 act = activators of human CYP2C9 | P11712 | recombinant CYP2C9, luciferin-H conversion, luminescence; stronger effect = higher value; factor 1 = untreated enzyme, 0 = blocked | activation factor at 5 µM | 96,000 compounds, 1.4% hits;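 active = activation factor of 2 or more for CYP2C9 at a 5 µM dose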;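 also: 0 = sulfaphenazole-blocked wells and 1 = vehicle-only wells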
CYP2C19 inh = inhibitors of human CYP2C19; P33261; CYP2C19 Supersomes, luciferin-H EGE luminescence, 30 min; inhibition, % at 5 µM; 96,000 compounds, 21% hits;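 active = CYP2C19 inhibition above a set limit at 5 µM in the primary screen, cut at about 50% in these data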;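 also: plate controls were negative control wells for no effect and 2.5 mM tranylcypromine positive control for full effect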
CYP2C9 inhib = human CYP2C9 inhibition; 96,000 compounds, 20% hits; CYP2C9 Supersomes, luciferin-H conversion, luminescence; inhibition, % at 5 µM; AID 777;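 active = blocking of liver enzyme CYP2C9 beyond about 50% at 5 µM, limit read from the data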
An asterisk follows results filed as active; x = not tested or not shown. Shown are actives, neighbours in structure and some others; about 28% of the full set was active somewhere.

SMILES | CYP2C19 act | PLK1 inh | PLK1 PBD inh | CYP2C9 act | CYP2C19 inh | CYP2C9 inhib
CC(=O)Nc1ccc(NC(=O)C(C)OC(=O)CN(C)S(=O)(=O)c2ccc(Cl)cc2)cc1 (centres undefined) | 0.2 | -16 | -5 | 0.4 | 75* | 60*
O=C(c1noc2c1CCc1ccccc1-2)N1CCCc2ccccc21 | 0.5 | 1 | 15 | 1.5 | 52* | -45
COc1cccc(NC(=O)c2cccs2)c1 | 0.5 | -8 | 0 | 0.7 | 54* | 29
CCOC(=O)N1CCC(NC(=O)c2ccc3c(c2)N(Cc2ccc(C)cc2)CCS3)CC1 | 1 | -12 | 33 | 0.6 | 4 | 38
CN1CC(c2ccc(C#N)cc2)C2(COc3ccccc3C2=O)C12C(=O)Nc1ccccc12 (centres undefined) | 0.9 | -9 | -9 | 0.7 | 11 | 34
COc1ccc(OC)c(-c2cc(C(=O)NCc3cccs3)no2)c1 | x | 2 | -13 | x | x | x
CC(=O)Nc1cc(NC(C)=O)cc(C(=O)OCC(=O)N2CC(C)OC(C)C2)c1 (centres undefined) | 1.1 | -6 | -3 | 0.9 | -10 | 6
COCC(C)n1c(SCC(=O)NC(=O)Nc2ccc3c(c2)OCCO3)nc2ccccc2c1=O (centres undefined) | 0.5 | 4 | -33 | 0.2 | 52* | 78*
CN(Cc1ccncc1)C1CC(=O)N(c2ccc(Cl)cc2)C1=O (centres undefined) | 0 | -1 | 12 | 0.1 | 99* | 94*
COc1ccc(CN(C(=S)Nc2ccccc2)C2CC(=O)N(c3ccc(F)cc3)C2=O)cc1 (centres undefined) | 0.9 | -16 | 24 | 0.6 | 9 | 36
Cc1ccc2[nH]c(=O)c(CN(Cc3cccs3)Cc3nnnn3Cc3ccccc3)cc2c1 | 0.1 | x | x | 0.4 | 93* | 60*
CC1CN(CCC(=O)Nc2ccc3c(c2)CCC3)CC(C)O1 (centres undefined) | 0.5 | 11 | 18 | 0.9 | 52* | 8
Cc1cc(C)nc(NS(=O)(=O)c2ccc(NC(=S)NC(=O)CC(C)C)cc2)n1 | x | -6 | 6 | x | x | x
CNc1sc(C(=O)c2ccc(F)cc2)c(N)c1-c1nc2ccccc2s1 | 1 | -1 | 0 | 1.1 | 3 | -6
Cc1ccc(CNC(=O)CSc2c3c(nc4cc(Cl)ccc24)CCCC3)o1 | 0.2 | -6 | -2 | 0.6 | 80* | 39
CCOc1ccc(NC(=O)N(C2CCCCC2)C(C)c2ccncc2)cc1 (centres undefined) | 0.4 | -10 | 2 | 0.3 | 63* | 68*
O=C(CCN1CCN(c2ccccn2)CC1)Nc1ccc(F)cc1 | 0.9 | -16 | -12 | 0.5 | 9 | 48
C=CCN(C(=O)c1cccc(S(=O)(=O)N2CCN(C)CC2)c1)c1nc(-c2ccccc2)cs1 | 0.2 | -9 | -22 | 0.2 | 79* | 77*
Cc1nn(-c2ccccc2)c(Cl)c1C(=O)NCC(C)C | 0.3 | -8 | 4 | 0.4 | 69* | 63*
Cc1[nH]c2ccccc2c1Cc1n[nH]c(=S)n1C | x | -5 | 0 | x | x | x
CCC(C)NC(=O)CSc1nc2ccccc2c(=O)n1CCCC(=O)NCC1CCCO1 (centres undefined) | 0.9 | 8 | -26 | 0.6 | 8 | 43
CCOC(NC(=O)c1ccccc1)C(NC(=O)c1ccccc1)OCC (centres undefined) | 0.5 | -6 | -8 | 0.8 | 53* | 16
COC(=O)c1cc(OC)c(OC)cc1NC(=O)c1ccoc1C | 1.1 | 11 | -3 | 1 | -5 | -5
CCOC(=O)C1=C(C)NC(=O)NC1/C(C)=C/c1ccccc1 (centres undefined) | 0.2 | x | x | 0.3 | 78* | 69*
CC(C)NC(=O)c1ccccc1NC(=O)CN(c1ccc2c(c1)OCO2)S(C)(=O)=O | 0.5 | -19 | 2 | 0.2 | 45 | 82*
SMILES | CYP2C19 act | PLK1 inh | PLK1 PBD inh | CYP2C9 act | CYP2C19 inh | CYP2C9 inhib
CCCC(C)NC(=O)c1ccc2[nH]c3c(c2c1)CC(C)CC3 (centres undefined) | 1 | -14 | 14 | 0.5 | 1 | 51*
O=C(CCCCCN1C(=O)c2ccccc2C1=O)Nc1ccccc1 | 0.4 | 1 | -2 | 0.4 | 64* | 58*
Cc1ccc(S(=O)(=O)N2CCN(S(=O)(=O)N3CCOCC3)CC2)c(C)c1 | 0.5 | -8 | 8 | 1.4 | 49 | -37
CCOC(=O)Nc1nc(-c2ccccc2)c(C(=O)c2ccc(Cl)cc2)s1 | 0.3 | -20 | 15 | 0.4 | 73* | 64*
O=P(O)(O)COc1ccccc1P(=O)(c1ccccc1)c1ccccc1 | 1 | -9 | -11 | 1.1 | 2 | -8
Cc1nc2cc(C(=O)O)ccc2n1-c1ccccc1 | 1.1 | 69* | -2 | 1 | -10 | -3
O/N=C/c1cn(-c2ccccc2)nc1-c1ccc2c(c1)OCCO2 | 1 | 9 | -41 | 0.5 | 0 | 53*

Screens from PubChem.
